Reference: PubChem BioAssay (EPA / NIEHS)
Records with an inconclusive call do not appear. Calls of active or inactive are those of the source. Rule for the calls, unless noted: active = hit-call score of the fitted dose curve at least 0.9, where 1 is the maximum; inconclusive = response in the unintended direction; inactive = score below 0.9.

Legend:
[1] = ATG_TAL_CIS: Attagene CIS-FACTORIAL HepG2 Assay for human TAL Basal Promoter (AID 2282966; active = hit-call score of the fitted dose curve at least 0.9, where 1 is the maximum; inactive = score below 0.9;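 note: background control endpoint measuring basal TAL promoter reporter mRNA not a specific factor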); details: HepG2 Attagene cis-factorial TAL promoter reporter; actives raise or lower the signal
In short: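 Background-control endpoint: basal TAL promoter reporter transcripts in transiently transfected HepG2, measured 24 h after dosing. Read-out by RT-PCR with fluorescent primer extension and capillary electrophoresis; gain or loss of signal fitted relative to DMSO.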

[2] = ATG_TGFb_CIS: Attagene CIS-FACTORIAL HepG2 Assay for human Transforming Growth Factor (TGF) (AID 2282967; active = hit-call score of the fitted dose curve at least 0.9, where 1 is the maximum; inactive = score below 0.9); details: HepG2 Attagene CIS TGFb reporter, mRNA transcription; actives raise or lower the signal
In short: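 Cells were dosed for 24 hours, after which total RNA was reverse-transcribed and reporter sequences amplified, labeled and sized by capillary electrophoresis. Activity was fitted in both directions against DMSO.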

[3] = ATG_VDRE_CIS: Attagene CIS-FACTORIAL HepG2 Assay for human Vitamin D Receptor Element (VDRE) (AID 2282968; active = hit-call score of the fitted dose curve at least 0.9, where 1 is the maximum; inactive = score below 0.9); details: HepG2 VDRE cis-reporter transcription, actives raise or lower the signal
In short: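 Readout is VDRE-driven reporter mRNA reflecting endogenous factor activity in human HepG2 cells, sampled 24 h post-dose. Quantification used labelled RT-PCR products separated by capillary electrophoresis; bidirectional analysis relative to DMSO.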

[4] = molecular target: Steroid hormone receptor ERR1 (Homo sapiens) (UniProt P11474); test: ATG_ERRa_TRANS: Attagene TRANS-FACTORIAL HepG2 Assay for human Estrogen-Related Receptor alpha (ERRa) (AID 2282971); details: HepG2 Attagene TRANS reporter, ERRa transactivation
Steroid hormone receptor ERR1 (Homo sapiens), sequence (P11474 whole entry, looked up, the tested form may be a part): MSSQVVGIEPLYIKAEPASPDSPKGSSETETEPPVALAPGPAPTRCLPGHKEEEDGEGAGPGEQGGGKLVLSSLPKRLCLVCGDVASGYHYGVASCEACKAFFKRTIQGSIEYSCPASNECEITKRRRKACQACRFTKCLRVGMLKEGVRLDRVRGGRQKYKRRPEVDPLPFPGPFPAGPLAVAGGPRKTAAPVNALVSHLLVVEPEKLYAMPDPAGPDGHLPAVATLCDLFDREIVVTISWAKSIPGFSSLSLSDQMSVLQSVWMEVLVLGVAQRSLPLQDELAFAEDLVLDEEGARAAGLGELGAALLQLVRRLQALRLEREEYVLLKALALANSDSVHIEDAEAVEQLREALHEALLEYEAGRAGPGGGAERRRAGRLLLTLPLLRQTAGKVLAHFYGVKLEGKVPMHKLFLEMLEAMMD
In short: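 Reporter transcripts from ERRa-Gal4 chimera activity measured in transiently transfected human HepG2 cells 24 hours after dosing, using RT-PCR with 6-FAM primer extension, HpaI digestion and capillary electrophoresis; DMSO is baseline.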

[5] = molecular target: X-box-binding protein 1 (Homo sapiens) (UniProt P17861); test: ATG_Xbp1_CIS: Attagene CIS-FACTORIAL HepG2 Assay for human X-box Binding Protein 1 (XBP1) (AID 2282972; active = hit-call score of the fitted dose curve at least 0.9, where 1 is the maximum; inactive = score below 0.9); details: HepG2 XBP1 cis-element reporter, Attagene multiplex; actives raise or lower the signal
X-box-binding protein 1 (Homo sapiens), sequence (P17861 whole entry, looked up): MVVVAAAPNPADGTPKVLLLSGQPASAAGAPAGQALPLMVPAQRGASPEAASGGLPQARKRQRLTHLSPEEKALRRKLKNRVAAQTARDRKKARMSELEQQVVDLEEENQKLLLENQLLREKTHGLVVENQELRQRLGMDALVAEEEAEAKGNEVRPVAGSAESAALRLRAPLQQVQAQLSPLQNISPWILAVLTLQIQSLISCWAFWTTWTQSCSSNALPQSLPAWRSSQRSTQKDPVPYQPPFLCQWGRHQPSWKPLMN
In short: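 Reporter transcripts were quantified by RT-PCR with fluorescent primer extension and capillary electrophoresis after 24 h chemical exposure. Cells: transiently transfected HepG2 carrying cis-regulated reporter constructs; data fitted bidirectionally relative to DMSO.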

[6] = molecular target: Estrogen-related receptor gamma (Homo sapiens) (UniProt P62508); test: ATG_ERRg_TRANS: Attagene TRANS-FACTORIAL HepG2 Assay for human Estrogen-Related Receptor gamma (ERRg) (AID 2282977); details: HepG2 Attagene TRANS reporter, ERRg transactivation;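 note: hits increase reporter signal over DMSO so potencies reflect activators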
Estrogen-related receptor gamma (Homo sapiens), sequence (P62508 whole entry, looked up, the tested form may be a part): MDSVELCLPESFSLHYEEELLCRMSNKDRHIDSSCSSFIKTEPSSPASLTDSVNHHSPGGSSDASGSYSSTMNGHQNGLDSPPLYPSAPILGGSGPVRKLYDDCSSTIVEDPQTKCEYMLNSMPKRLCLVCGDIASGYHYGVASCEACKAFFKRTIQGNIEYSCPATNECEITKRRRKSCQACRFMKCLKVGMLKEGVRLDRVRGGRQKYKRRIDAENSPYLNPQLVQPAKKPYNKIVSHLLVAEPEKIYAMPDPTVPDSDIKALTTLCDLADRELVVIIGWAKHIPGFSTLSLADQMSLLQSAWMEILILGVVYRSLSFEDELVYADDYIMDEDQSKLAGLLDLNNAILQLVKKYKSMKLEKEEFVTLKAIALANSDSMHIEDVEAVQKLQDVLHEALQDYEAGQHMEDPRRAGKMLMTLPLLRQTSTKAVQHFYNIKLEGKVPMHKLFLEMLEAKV
In short: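 Exogenous NR-Gal4 chimera activity measured as reporter transcript induction after 24 h in transiently transfected HepG2 cells. RNA reverse-transcribed, PCR-amplified, 6-FAM-labelled and resolved by capillary electrophoresis; increase over DMSO baseline.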

[7] = molecular target: Bile acid receptor (Homo sapiens) (UniProt Q96RI1); test: ATG_FXR_TRANS: Attagene TRANS-FACTORIAL HepG2 Assay for Farnesoid X Receptor (FXR) (AID 2282979); details: HepG2 Attagene TRANS FXR-GAL4 reporter transcription;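 note: hits raise reporter mRNA above DMSO so AC50 marks FXR activation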
Bile acid receptor (Homo sapiens), sequence (Q96RI1 whole entry, looked up, the tested form may be a part): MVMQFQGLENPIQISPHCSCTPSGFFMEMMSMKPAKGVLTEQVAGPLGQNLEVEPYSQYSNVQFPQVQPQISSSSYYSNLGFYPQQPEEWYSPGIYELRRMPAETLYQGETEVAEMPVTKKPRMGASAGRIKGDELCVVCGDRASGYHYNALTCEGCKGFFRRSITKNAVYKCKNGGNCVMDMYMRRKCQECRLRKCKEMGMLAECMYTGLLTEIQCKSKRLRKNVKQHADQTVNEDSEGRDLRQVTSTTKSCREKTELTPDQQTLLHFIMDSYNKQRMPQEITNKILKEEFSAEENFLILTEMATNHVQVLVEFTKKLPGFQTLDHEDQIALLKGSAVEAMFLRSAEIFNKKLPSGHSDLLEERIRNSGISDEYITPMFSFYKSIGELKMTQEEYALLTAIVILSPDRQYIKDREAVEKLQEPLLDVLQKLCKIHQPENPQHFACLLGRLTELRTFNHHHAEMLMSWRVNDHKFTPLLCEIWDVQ
In short: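 Reporter transcripts from transfected HepG2 cells were measured 24 h after dosing, using RT-PCR with capillary electrophoresis of 6-FAM-labelled fragments. The read-out reflects activity of exogenous FXR-Gal4 chimera on GAL4-UAS units, with induction relative to DMSO.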

[8] = ATG_M_06_TRANS: Attagene TRANS-FACTORIAL HepG2 Assay for M06 Transcription Factor (Internal Marker) (AID 2282983); details: HepG2 Attagene TRANS M06 internal marker reporter
In short: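 Background-control reporter readout: after 24 h chemical exposure of transiently transfected HepG2 (GAL4-UAS reporter units), mRNA quantified by RT-PCR with fluorescent labeling and capillary electrophoresis. Gain-of-signal fitting against DMSO baseline.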

[9] = ATG_M_19_TRANS: Attagene TRANS-FACTORIAL HepG2 Assay for M19 Transcription Factor (Internal Marker) (AID 2282974); details: HepG2 Attagene TRANS-FACTORIAL M19 internal marker reporter
In short: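 Gain-of-signal in reporter mRNA, relative to DMSO, was scored from capillary electrophoresis fluorescence. HepG2 cells carried transiently transfected multiple reporter transcription units and were incubated with test chemicals for 24 h.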

[10] = ATG_Hpa5_TRANS: Attagene TRANS-FACTORIAL HepG2 Assay for human GAL4-Hpa5 Hepatocyte Transcription Factor Basal Promoter (AID 2282975); details: HepG2 Attagene GAL4-Hpa5 transcription reporter;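 note: hits are increases in reporter mRNA over DMSO baseline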
In short: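 Gain-of-signal versus DMSO is fitted for reporter mRNA quantified by RT-PCR and capillary electrophoresis after 24 h exposure. This endpoint is an internal background marker in transiently transfected HepG2 cells carrying GAL4-UAS reporter units.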

[11] = ATG_GAL4_TRANS: Attagene TRANS-FACTORIAL HepG2 Assay for GAL4 (Internal Marker) (AID 2282976); details: HepG2 Attagene TRANS GAL4 internal marker reporter
In short: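 In transfected human HepG2 liver cells dosed 24 h, GAL4 reporter mRNA serves as a baseline marker. Detection by RT-PCR with fluorescent capillary electrophoresis, activity fitted upward relative to DMSO.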

[12] = molecular target: Oxysterols receptor LXR-beta (Homo sapiens) (UniProt P55055); test: ATG_LXRb_TRANS: Attagene TRANS-FACTORIAL HepG2 Assay for human Liver X Receptor beta (LXRb) (AID 2282981); details: HepG2 Attagene TRANS GAL4-LXRb reporter, mRNA
Oxysterols receptor LXR-beta (Homo sapiens), sequence (P55055 whole entry, looked up, the tested form may be a part): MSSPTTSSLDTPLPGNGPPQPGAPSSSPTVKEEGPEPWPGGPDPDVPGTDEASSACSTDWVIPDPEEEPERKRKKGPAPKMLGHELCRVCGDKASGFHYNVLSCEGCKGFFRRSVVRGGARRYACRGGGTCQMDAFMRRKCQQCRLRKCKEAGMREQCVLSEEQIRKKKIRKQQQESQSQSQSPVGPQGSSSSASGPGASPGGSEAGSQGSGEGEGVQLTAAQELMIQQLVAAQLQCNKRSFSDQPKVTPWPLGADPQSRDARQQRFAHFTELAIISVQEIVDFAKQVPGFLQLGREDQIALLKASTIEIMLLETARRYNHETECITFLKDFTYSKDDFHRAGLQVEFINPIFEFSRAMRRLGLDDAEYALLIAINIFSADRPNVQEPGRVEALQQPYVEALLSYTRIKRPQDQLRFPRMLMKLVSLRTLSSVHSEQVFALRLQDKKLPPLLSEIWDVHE
In short: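 After 24 h chemical treatment of transfected HepG2 cells carrying exogenous NR-Gal4 chimeras, reporter mRNA was quantified by fluorescent RT-PCR and capillary electrophoresis; activity taken as increase over DMSO controls.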

[13] = molecular target: Hepatocyte nuclear factor 4-alpha (Homo sapiens) (UniProt P41235); test: ATG_HNF4a_TRANS: Attagene TRANS-FACTORIAL HepG2 Assay for human Hepatocyte Nuclear Factor 4 alpha (HNF4a) (AID 2282982); details: HepG2 HNF4a transactivation reporter, mRNA readout
In short: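 Activity of an exogenous HNF4a–Gal4 fusion scored as induced GAL4-UAS reporter transcripts after 24 h chemical exposure of transfected human HepG2 cells. Read-out via RT-PCR with 6-FAM labelling and capillary electrophoresis; rise over DMSO baseline.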

[14] = ATG_M_32_TRANS: Attagene TRANS-FACTORIAL HepG2 Assay for M32 Transcription Factor (Internal Marker) (AID 2282984); details: HepG2 Attagene TRANS M32 internal marker reporter
In short: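 Internal background reporter in transfected HepG2: after 24 h chemical exposure, RNA reverse-transcribed, reporter cDNA amplified, fluorescently labelled and HpaI-cut, then sized by capillary electrophoresis. Gain of signal fitted against DMSO control.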

[15] = molecular target: Nuclear receptor subfamily 1 group I member 3 (Homo sapiens) (UniProt Q14994); test: ATG_CAR_TRANS: Attagene TRANS-FACTORIAL HepG2 Assay for human Constitutive Androstane Receptor (CAR) (AID 2282969); details: HepG2 Attagene TRANS-FACTORIAL CAR reporter;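 note: activators raise reporter mRNA above DMSO so AC50 marks induction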
Nuclear receptor subfamily 1 group I member 3 (Homo sapiens), sequence (Q14994 whole entry, looked up, the tested form may be a part): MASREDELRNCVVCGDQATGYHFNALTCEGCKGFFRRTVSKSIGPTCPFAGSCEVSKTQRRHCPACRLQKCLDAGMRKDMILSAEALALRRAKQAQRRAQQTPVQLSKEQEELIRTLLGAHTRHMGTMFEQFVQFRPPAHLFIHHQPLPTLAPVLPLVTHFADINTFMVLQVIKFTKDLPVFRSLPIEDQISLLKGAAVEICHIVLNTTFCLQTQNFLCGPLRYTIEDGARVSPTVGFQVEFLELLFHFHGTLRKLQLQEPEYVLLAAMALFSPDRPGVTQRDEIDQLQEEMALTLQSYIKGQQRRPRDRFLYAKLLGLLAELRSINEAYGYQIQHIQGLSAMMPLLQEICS
In short: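 Signal is reporter mRNA induction relative to DMSO, measured 24 h after dosing by RT-PCR with fluorescent primer extension and capillary electrophoresis. Human HepG2 liver cells carried transiently transfected chimeric NR-Gal4/GAL4-UAS reporter constructs.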

[16] = molecular target: Nuclear receptor subfamily 4 group A member 2 (Homo sapiens) (UniProt P43354); test: ATG_NURR1_TRANS: Attagene TRANS-FACTORIAL HepG2 Assay for human Nuclear Receptor Related Protein 1 (NURR1) (AID 2282985); details: HepG2 Attagene TRANS reporter, mRNA readout
Nuclear receptor subfamily 4 group A member 2 (Homo sapiens), sequence (P43354 whole entry, looked up, the tested form may be a part): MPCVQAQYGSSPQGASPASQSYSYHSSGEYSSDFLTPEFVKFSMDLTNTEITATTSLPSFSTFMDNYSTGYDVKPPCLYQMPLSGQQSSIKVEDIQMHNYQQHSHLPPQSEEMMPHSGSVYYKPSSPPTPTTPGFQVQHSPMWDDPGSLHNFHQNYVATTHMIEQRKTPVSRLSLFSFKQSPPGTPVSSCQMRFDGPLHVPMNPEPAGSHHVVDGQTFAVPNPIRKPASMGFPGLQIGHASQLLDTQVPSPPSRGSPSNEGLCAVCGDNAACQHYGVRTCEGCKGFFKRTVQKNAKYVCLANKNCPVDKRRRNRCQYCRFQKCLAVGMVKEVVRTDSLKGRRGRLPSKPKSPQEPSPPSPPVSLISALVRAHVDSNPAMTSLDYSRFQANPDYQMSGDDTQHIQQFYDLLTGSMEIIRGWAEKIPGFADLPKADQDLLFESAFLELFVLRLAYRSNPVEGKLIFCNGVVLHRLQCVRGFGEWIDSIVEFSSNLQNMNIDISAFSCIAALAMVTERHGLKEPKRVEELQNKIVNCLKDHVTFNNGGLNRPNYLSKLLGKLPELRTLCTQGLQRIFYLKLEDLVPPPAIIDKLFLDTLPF
In short: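 Reporter transcript induction, measured by RT-PCR with fluorescent labelling, HpaI digestion and capillary electrophoresis, after 24 hr dosing of human HepG2 cells transiently expressing an exogenous NR-Gal4 fusion with GAL4-UAS-driven reporters; DMSO as baseline.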

[17] = molecular target: Androgen receptor (Homo sapiens) (UniProt P10275); test: ATG_AR_TRANS: Attagene TRANS-FACTORIAL HepG2 Assay for human Androgen Receptor (AR) (AID 2282973); details: HepG2 Attagene TRANS-FACTORIAL AR reporter transcription
Androgen receptor (Homo sapiens), sequence (P10275 whole entry, looked up, the tested form may be a part): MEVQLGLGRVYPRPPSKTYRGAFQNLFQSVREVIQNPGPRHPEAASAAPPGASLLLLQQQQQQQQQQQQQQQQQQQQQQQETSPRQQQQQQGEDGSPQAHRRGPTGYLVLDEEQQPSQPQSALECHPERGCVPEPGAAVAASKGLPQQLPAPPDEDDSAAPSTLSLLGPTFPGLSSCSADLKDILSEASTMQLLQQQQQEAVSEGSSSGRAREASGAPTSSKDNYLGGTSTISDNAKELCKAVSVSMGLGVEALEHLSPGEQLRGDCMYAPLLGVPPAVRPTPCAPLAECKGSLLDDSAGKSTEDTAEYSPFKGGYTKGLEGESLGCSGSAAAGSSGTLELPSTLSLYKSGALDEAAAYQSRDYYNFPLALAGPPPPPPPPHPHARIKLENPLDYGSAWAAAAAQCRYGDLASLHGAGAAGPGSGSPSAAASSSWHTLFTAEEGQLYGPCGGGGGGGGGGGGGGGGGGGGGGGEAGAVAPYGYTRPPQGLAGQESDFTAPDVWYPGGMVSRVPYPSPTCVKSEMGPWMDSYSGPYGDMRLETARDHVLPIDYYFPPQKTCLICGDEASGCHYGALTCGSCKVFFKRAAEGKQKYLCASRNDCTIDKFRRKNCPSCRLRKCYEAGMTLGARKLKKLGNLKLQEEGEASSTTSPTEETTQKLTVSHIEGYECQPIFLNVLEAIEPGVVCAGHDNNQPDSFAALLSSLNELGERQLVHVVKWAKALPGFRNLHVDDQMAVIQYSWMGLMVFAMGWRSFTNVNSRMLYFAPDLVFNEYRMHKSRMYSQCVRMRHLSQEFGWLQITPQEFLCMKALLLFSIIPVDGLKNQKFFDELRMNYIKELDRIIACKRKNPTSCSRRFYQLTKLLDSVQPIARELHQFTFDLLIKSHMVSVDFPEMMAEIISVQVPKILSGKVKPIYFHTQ
In short: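 Transcriptional activity of an exogenous AR–Gal4 fusion read as GAL4-UAS reporter transcript levels in transfected human HepG2 cells after 24 h dosing. Detection via RT-PCR, 6-FAM labelling, HpaI digest and capillary electrophoresis; increase over DMSO baseline.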

[18] = molecular target: Glucocorticoid receptor (Homo sapiens) (UniProt P04150); test: ATG_GR_TRANS: Attagene TRANS-FACTORIAL HepG2 Assay for human Glucocorticoid Receptor (GR) (AID 2282978); details: HepG2 Attagene TRANS GR reporter, mRNA transcription;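 note: activators score as hits since higher reporter transcript over DMSO is fitted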
Glucocorticoid receptor (Homo sapiens), sequence (P04150 whole entry, looked up, the tested form may be a part): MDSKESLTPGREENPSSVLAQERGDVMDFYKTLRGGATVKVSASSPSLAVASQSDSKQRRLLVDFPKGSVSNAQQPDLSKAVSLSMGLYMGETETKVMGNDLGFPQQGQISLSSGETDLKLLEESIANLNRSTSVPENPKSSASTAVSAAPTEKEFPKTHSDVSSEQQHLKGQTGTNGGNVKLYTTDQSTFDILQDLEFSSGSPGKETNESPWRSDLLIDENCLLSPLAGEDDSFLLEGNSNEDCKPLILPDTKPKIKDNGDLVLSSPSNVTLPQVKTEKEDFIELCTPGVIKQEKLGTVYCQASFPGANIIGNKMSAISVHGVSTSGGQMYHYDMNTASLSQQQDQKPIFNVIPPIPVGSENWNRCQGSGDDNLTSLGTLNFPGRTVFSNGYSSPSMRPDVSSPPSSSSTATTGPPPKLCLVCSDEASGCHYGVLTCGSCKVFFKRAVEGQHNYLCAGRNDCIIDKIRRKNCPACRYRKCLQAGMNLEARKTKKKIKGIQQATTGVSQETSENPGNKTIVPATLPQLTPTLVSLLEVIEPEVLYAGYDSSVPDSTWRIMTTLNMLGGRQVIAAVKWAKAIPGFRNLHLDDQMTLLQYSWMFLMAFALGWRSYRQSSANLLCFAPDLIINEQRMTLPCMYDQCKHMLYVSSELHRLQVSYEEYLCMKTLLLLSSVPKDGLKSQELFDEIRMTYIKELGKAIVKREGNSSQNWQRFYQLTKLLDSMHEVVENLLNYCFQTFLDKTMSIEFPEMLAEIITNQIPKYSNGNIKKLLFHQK
In short: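 HepG2 transient transfection, multiple reporter units, GAL4-UAS under NR-GAL4 chimera control. 24 h treatment. Reporter mRNA by RT-PCR/CE fluorescence, DMSO as negative control.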

Measured: AC50

COc1cccc(C(=O)NN(C(=O)c2cc(C)cc(C)c2)C(C)(C)C)c1C
inactive: [1] | [2] | [4] | [5] | [6] | [7] | [8]
active: [3] 1.94 µM

CCCOCC(=Nc1ccc(Cl)cc1C(F)(F)F)n1ccnc1
not listed: [4] | [6] | [15] | [16] | [17] | [18]
inactive: all other assays above

CCC(CC)Nc1c([N+](=O)[O-])cc(C)c(C)c1[N+](=O)[O-]
active: [3] 15.3 µM
not listed: [2] | [6] | [11] | [13] | [17] | [18]
inactive: all other assays above

CCCCOC(=O)c1ccccc1C(=O)O
inactive: [1] | [15] | [5] | [17] | [9] | [12] | [13] | [14]

COP(=O)(OC)OC(Br)C(Cl)(Cl)Br (stereo not given)
inactive: [1] | [3] | [5] | [9] | [18] | [7] | [12] | [13]

CC(=NC#N)N(C)Cc1ccc(Cl)nc1
inactive: [1] | [3] | [5] | [10] | [12] | [13] | [8] | [14] | [16]

CCCSP(=O)(OCC)Oc1ccc(Br)cc1Cl (stereo not given)
active: [3] 6.6 µM | [5] 1.31 µM
inactive: [1] | [15] | [10] | [7] | [12] | [8] | [14] | [16]

CCC(=NOC/C=C/Cl)C1=C(O)CC(C2CCOCC2)CC1=O (stereo not given)
not listed: [2] | [7] | [8] | [11] | [15] | [16] | [17]
inactive: all other assays above

S=C1NCCN1
inactive: [1] | [3] | [5] | [12] | [13] | [8] | [14] | [16]

CN(C)NC(=O)CCC(=O)O
inactive: [1] | [3] | [4] | [5] | [12] | [8] | [14] | [16]

CC(COc1ccc(Oc2ccccc2)cc1)Oc1ccccn1 (stereo not given)
active: [3] 16 µM
inactive: [1] | [15] | [4] | [5] | [6] | [12] | [13] | [14] | [16]

CCOP(=O)(NC(C)C)Oc1ccc(SC)c(C)c1 (stereo not given)
active: [3] 8.8 µM
not listed: [2] | [4] | [6] | [13] | [16]
inactive: all other assays above

CCCCN(CC)c1c([N+](=O)[O-])cc(C(F)(F)F)cc1[N+](=O)[O-]
active: [3] 13.3 µM
not listed: [2] | [7] | [9] | [11] | [12] | [13] | [17]
inactive: all other assays above

CC(C)=CC1C(C(=O)OCN2C(=O)C3=C(CCCC3)C2=O)C1(C)C (stereo not given)
inactive: [1] | [17] | [9] | [10] | [6] | [18] | [12] | [14] | [16]
active: [3] 31.7 µM | [5] 50 µM

CCOP(=S)(Oc1cnc(C(C)(C)C)nc1)OC(C)C (stereo not given)
inactive: [1] | [15] | [4] | [5] | [6] | [18] | [13] | [8]
active: [3] 1.89 µM | [12] 11.1 µM

CSc1nnc(C(C)(C)C)c(=O)n1N
inactive: [1] | [3] | [5] | [12] | [13] | [8] | [16]

CCCSP(=O)(OCC)SCCC
active: [3] 50 µM
inactive: [1] | [15] | [5] | [9] | [10] | [18] | [7] | [12] | [16]

CC(C)N(C(=O)SCC(Cl)=C(Cl)Cl)C(C)C
inactive: [1] | [15] | [5] | [10] | [13] | [8] | [14] | [16]
active: [3] 29.1 µM | [12] 20.1 µM

CCOP(=O)(SC(C)CC)N1CCSC1=O (stereo not given)
inactive: [1] | [3] | [15] | [5] | [9] | [10] | [12] | [13] | [14]
